Screening results deposited in PubChem BioAssay by National Center for Advancing Translational Sciences (NCATS).
Shiga inhibitor: blocks Shiga toxin action in Vero cells; inhibition, % at 38.7 µM; 290,000 tested, 9.2% active; Vero cells, Shiga toxin protein synthesis inhibition reporter; in the data active = inhibition mostly above about 28%, no sharp cut-off; inactive = mostly below about 43%; also: 0% is about no effect
AmpC inh detg: inhibitors of E. coli AmpC beta-lactamase with detergent. Potency, µM (top dose mostly 114 µM), without a hit: at the top dose activity change, negative = inhibition, actives largely listed as inhibitors. P00811. 370,000 tested, 0.041% active. AmpC hydrolysis of nitrocefin, absorbance 480 nm, 0.01% Triton;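 also: potency is read from the fitted curve at half-maximal effect; 0% = no-compound wells and -100% = no-enzyme wells; nearly all actives have a fitted effect of over 25% in size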
Target sequence (P00811 whole entry, looked up): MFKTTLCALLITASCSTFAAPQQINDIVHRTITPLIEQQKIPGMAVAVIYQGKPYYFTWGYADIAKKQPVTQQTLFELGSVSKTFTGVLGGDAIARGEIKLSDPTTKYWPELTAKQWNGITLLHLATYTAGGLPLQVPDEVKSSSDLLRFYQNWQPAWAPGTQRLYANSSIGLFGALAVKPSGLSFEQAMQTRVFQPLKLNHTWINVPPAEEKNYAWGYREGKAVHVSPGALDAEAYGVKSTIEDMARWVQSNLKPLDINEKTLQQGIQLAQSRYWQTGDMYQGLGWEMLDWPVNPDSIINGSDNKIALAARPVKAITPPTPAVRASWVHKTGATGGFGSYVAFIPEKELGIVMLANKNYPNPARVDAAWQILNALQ
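20 mM phosphate pH 7.0 + 0.01% (detergent screen) or 0.0001% Triton X-100; 5.3 nM AmpC reagent; cpd preinc 15 min RT; nitrocefin (800 uM stock) to start; A480 q20 s × 4 min; Activity was normalised to no-enzyme and no-compound control wells.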
Cycloheximide cs: counter-screen hit for Shiga toxin inhibitors, cycloheximide; cell reporter, cycloheximide protein synthesis inhibition counterscreen; max response, %; 300,000 tested, 12% active; in the data active = max response mostly above about 13%, no sharp cut-off; inactive = mostly below about 14%; also: read at 38.3 µM for the half of the compounds with a filed dose; 0% is about no effect
AmpC no deterg: AmpC beta-lactamase inhibition without detergent. Potency, µM (doses to about 57.1 µM), without a hit: at the highest dose activity change, negative = inhibition, usual class: inhibitors. AmpC nitrocefin hydrolysis, absorbance 480 nm, 0.0001% Triton. AID 485341. P00811. 330,000 tested, 0.52% active;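 also: potency is read from the fitted curve at half-maximal effect; plate controls were no compound for no effect and no enzyme for full effect; nearly all actives have a fitted effect of over 20% in size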
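AmpC (5.3 nM in the dispensed reagent) in 20 mM phosphate pH 7.0 with 0.01% (detergent screen) or 0.0001% Triton X-100 was preincubated with compounds for 15 min at room temperature. Nitrocefin was then added from an 800 uM solution, and hydrolysis was followed at 480 nm.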
AMA1-RON2 inh: disrupts binding of P. falciparum AMA1 to RON2; AlphaScreen AMA1-biotinylated RON2 peptide binding; Potency, µM (titrated, usually from 58.2 µM), inactives show top-dose activity change, negative = inhibition, actives largely listed as inhibitors; 360,000 tested, 0.2% active; AID 720542;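 also: potency is read from the fitted curve at half-maximal effect; 0% = vehicle wells and -100% = peptide control; nearly all actives have a fitted effect of over 45% in size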
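AMA1 (3D7) with his tag at 25 nM final met compounds first, then biotinylated RON2 peptide at 25 nM; detection used donor plus acceptor beads, 10 µg/mL apiece, read by AlphaScreen after 30 min at room temperature.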
SARS PLpro yeast: blocks SARS-CoV papain-like protease in a yeast assay; S. cerevisiae expressing SARS-CoV PLpro, growth rescue; Potency, µM (titrated, usually from 32.9 µM), inactives show top-dose activity, positive = growth rescue, usual class: activators; 330,000 tested, 0.19% active; AID 485353; calls by dose curve; also: potency is read from the fitted curve at half-maximal effect; 0% is about no effect; nearly all actives have a fitted effect of over 55% in size
Active calls of the source: *; u = inconclusive; x = not tested or not shown; + = active, no number; [ ] = dose if it differs, or a comment. Shown is part of a subset that was picked to be rich in hits. Unless noted, calls follow the shape of the dose curve; as a rule, active = well fitted curve in the direction sought with a large enough effect; inconclusive = small, poorly fitted or top-dose-only effect, or another doubt; inactive = no such curve, though single readings can be large; an effect the other way counts as inactive or inconclusive.

SMILES	Shiga inhibitor	AmpC inh detg	Cycloheximide cs	AmpC no deterg	AMA1-RON2 inh	SARS PLpro yeast
O=C(N/N=C/C=C\c1ccco1)c1ccccn1	40	3%	24*	-19%	u	-1%
COc1cccc(CC2(CO)CCCN(Cc3ccc(C)s3)C2)c1 (centres undefined)	-5	5%	-1	19%	-24%	-1%
Cc1cc(C(=O)CSc2n[nH]c(N)n2)c(C)n1C1CC1	12	2%	-4	-18%	-10%	-6%
COc1ccc(-c2csc(CCn3nc(C)cc3C)n2)cc1	24	-12%	20*	-11%[11.4 µM]	-1%	0%
COc1ccc(NC(=O)Nc2ccc(Br)c(C)c2)cc1	31*	-8%	11	-17%[2.29 µM]	-5%	-1%
Cc1ccc([N+](=O)[O-])cc1-c1ccc(/C=C(\C#N)c2[nH]nc(N)c2C#N)o1	28	2%	20*	32µM*	-2%[11.6 µM]	4%
O=C(N/N=C/C=C\c1ccccc1[N+](=O)[O-])c1ccccn1	75*	0%	61*	-21%	43%	-20%
N#C/C(=C\c1cccs1)C(=O)Nc1nccs1	65*	3%	27*	-19%	64%	-1%
Cc1cc(N)ccc1N=Nc1c(C)n(C)n(-c2ccccc2)c1=O	29	-14%	31*	-26%	-1%	-7%
O=C(N/N=C\C=C\c1ccco1)c1cc(-c2ccc3ccccc3c2)n[nH]1	+	-9%	24*	-15%	73%	-2%
O=C(Nc1cccnc1)Nc1ccc(F)c(Cl)c1	26	3%	15*	-40%	-2%	-7%
O=S(=O)(Nc1cccc(S(=O)(=O)N2CCCC2)c1)c1cccs1	x	x	x	-29%	1%	5%
Cc1cc(C(=O)CSc2n[nH]c(N)n2)c(C)n1-c1cc(F)ccc1F	98*	u	29*	-26%	0%	7%
Cc1cc(C(=O)N/N=C/C(Cl)=C/c2ccccc2)c(C)o1	43*	4%	27*	-41%	12%	1%
CC(NC(=O)C(=O)NCC1CCCO1)c1ccccc1 (centres undefined)	25	-10%	5	-20%	7%	2%
C/C(=C\c1ccccc1)C(=O)Nc1nccs1	152*	-1%	49*	-27%	2%	-1%
COc1ccc(NC(=O)Nc2ccc(F)c(Cl)c2)cc1	91*	3%	65*	-31%	12%	-1%
CN1CCN(c2ccc([N+](=O)[O-])cc2C(=O)c2ccc(Cl)cc2)CC1	-10	-8%	-2	-3%	-1%	-2%
Cc1cc(C(=O)CSc2n[nH]c(N)n2)c(C)n1-c1ccccc1	50*	0%	37*	-46%	-2%	-6%
CC(CNC(=O)c1sc2ncccc2c1-n1cccc1)c1ccccc1 (centres undefined)	x	-3%	x	x	x	x
Cc1nc(Cl)sc1C(=O)Nc1cccc2ccccc12	10	-2%	8	-12%	4%	13%
Cn1c(-c2ccc(F)cc2)cnc1SCC(=O)N1CCCc2ccccc21	-3	-5%	-2	-10%	-5%	15%
COc1ccc(NC(=O)CSc2nnc(C)n2N)cc1S(=O)(=O)N1CCCCC1	x	1%	x	-31%	21%	2%
CCCc1ccc2oc(C(=O)N(C)Cc3ccn[nH]3)c(C)c2c1	65*	u	48*	42%	-7%	-6%
Cc1ccc2oc(C(=O)N(C)Cc3cnccn3)c(C)c2c1	120*	15%	35*	44%	7%	-1%
SMILES	Shiga inhibitor	AmpC inh detg	Cycloheximide cs	AmpC no deterg	AMA1-RON2 inh	SARS PLpro yeast
COCc1cc(C)nc(OCC(=O)N/N=C/c2ccc(-c3cc([N+](=O)[O-])ccc3C)o2)c1C#N	-11	4%	-2	-10%	0%	-1%
Nc1nnn(CC(=O)N/N=C/C=C/c2ccccc2)n1	58*	2%	21*	-21%	23%	2%
CCn1c(SC(C)C)nnc1-c1cc(-c2ccccc2)sc1N	14	0%	-2	15%	60%	-20%
NS(=O)(=O)c1ccc(NC(=S)N2CCN(c3ccc(Cl)c(Cl)c3)CC2)cc1	-6	-4%	-2	-49%	-13%	4%
Nc1n[nH]c(C2CC2)c1N=Nc1ccc(Cl)cc1	35	6%	8	1%	-18%	-2%
Cc1ccc(N=Nc2c(N)n[nH]c2N)cc1	49*	5%	41*	-23%	31%	-2%
C[n+]1cccc(C2C(C#N)=C(N)Oc3c2ccc2ccccc32)c1 (centres undefined)	76*	-8%	51*	16%	11%	4%
Cc1cc(C(=O)CSc2n[nH]c(N)n2)c(C)n1-c1ccc(F)cc1	61*	-6%	40*	-26%	-13%	25%
COc1ccc(OC)c(NC(=O)Nc2ccc(Cl)cc2)c1	31	-13%	10	-32%	9%	-16%
Cc1[nH]nc(N)c1N=Nc1ccc(Br)cc1	41*	0%	29*	0%	x	-3%
CSc1nsc(/C=C/Nc2ccc(F)cc2F)c1C#N	-11	-1%	-2	u	-5%	0%
CCOc1ccc(NC(=O)CCc2nnc3ccc(N4CCN(C)CC4)nn23)cc1	26	0%	-3	4%	21%	4%
O=C(Nc1ccccc1)c1snc2c(=O)[nH]cnc12	18	3%	16*	-30%	4%	-1%
Nc1nc(SCC(=O)c2ccc(F)cc2)n[nH]1	-1	-15%	12	-19%[11.4 µM]	3%	0%
CCSc1nnc(NC(=O)c2ccc3ccccc3n2)s1	120*	u	26*	55%	-3%	-5%
O=C(Nc1nccs1)Oc1ccccc1	14	u	13	-6%	0%	1%
Cc1ccc(-n2c(C)cc(C(=O)COC(=O)c3c(C)noc3C)c2C)cc1	104*	0%	39*	1%	-13%	-26%
O=C(Nc1ccc(Cl)cc1)Nc1ccc(Cl)c(Cl)c1	x	8%	x	-19%	12%	-15%
O=C(CCC(=O)Nc1ccccc1)N/N=C/C=C/c1ccccc1	9	-4%	10.0*	-52%	29%	2%
CCc1nnc(NC(=O)c2ccc3ccccc3n2)s1	70*	-3%	45*	42%	88%	2%
Cc1cc(C(=O)COC(=O)c2cnccn2)c(C)n1-c1ccc(Br)cc1	x	x	x	73%	-25%	-10%
CCOc1cc(CNC(=O)Cn2c(=O)c3cccn3c3ccc(F)cc32)cc(OCC)c1OCC	x	3%	x	x	x	x
O=C(N/N=C/C=C\c1ccccc1)c1cnccn1	38	-14%	10	-11%	-15%	0%
Cc1ccccc1-n1c(C)nc2ccsc2c1=O	x	x	x	x	-2%	x
COC(=O)C(C)NC(=O)C(C)NC(=O)OCc1ccccc1 (centres undefined)	-6	u	-2	-4%	15%	0%
